# Most compounds without a hit are left out; they make up all but 2.8% or so of the library.
# pPAFAH inh = inhibitors of human plasma PAF acetylhydrolase (pPAFAH); Q13093; recombinant pPAFAH, FP-rhodamine probe fluorescence polarization; inhibition, % at 3.39 µM; 330,000 tested, 1.5% active;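 active = inhibition above the mean inhibition across the screen plus 3 SD, cut at about 25% in these data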;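 note: inhibitors block binding of the rhodamine activity-based probe so polarization drops; 0% = enzyme with DMSO and 100% = wells lacking pPAFAH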
# Fam108B counter = Fam108B inhibition, counter-screen for RBBP9 inhibitors; inhibition, % at 9.51 µM; 300,000 tested, 0.33% active; recombinant Fam108B, FP-Rh probe fluorescence polarization;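 active = inhibition above the screen mean inhibition plus 3 SD, computed separately per campaign, cut at about 18% in these data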;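 note: inhibitors lower polarization as less probe binds the enzyme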
# PAFAH2 FP inh = inhibitors of human PAFAH2. recombinant PAFAH2, FP-rhodamine activity probe, fluorescence polarization. 340,000 tested, 0.99% active. inhibition, % at 3.39 µM. Q99487. AID 492956;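 active = inhibition above the mean over all tested compounds plus 3 SD, cut at about 30% in these data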;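 note: inhibitors block probe labeling of enzyme so polarization drops; 0% = enzyme with DMSO and 100% = wells lacking PAFAH2 protein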
# PAFAH1B2 inh = inhibitors of human PAFAH1B2 | recombinant PAFAH1B2, FP-rhodamine activity probe, fluorescence polarization | inhibition, % at 3.39 µM | AID 492953 | P68402 | 340,000 tested, 1.2% active;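 active = inhibition above the mean of all tested compounds plus 3 SD, cut at about 24% in these data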;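 note: 0% = enzyme with DMSO and 100% = wells lacking PAFAH1B2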
# Target sequence (P68402 whole entry, looked up): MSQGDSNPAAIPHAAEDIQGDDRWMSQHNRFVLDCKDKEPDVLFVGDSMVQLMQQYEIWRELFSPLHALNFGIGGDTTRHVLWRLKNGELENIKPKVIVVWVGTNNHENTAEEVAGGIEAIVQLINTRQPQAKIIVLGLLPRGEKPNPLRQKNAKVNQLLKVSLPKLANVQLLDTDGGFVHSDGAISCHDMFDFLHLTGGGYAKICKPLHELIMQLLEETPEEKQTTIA
# PME-1 inh = PME-1 (human) inhibition; inhibition, % at 5.9 µM; AID 2130; 320,000 tested, 0.53% active; recombinant PME-1, FP-Rh probe fluorescence polarization;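 active = inhibition above the campaign mean of all compounds plus 3 SD, cut at about 26% in these data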;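 note: competitive labeling of PME-1 active site by serine hydrolase directed probe; 0% = PME-1 with DMSO and 100% = wells lacking PME-1 enzyme; inhibitors block probe labeling so polarization falls and inhibition rises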
# Target sequence (Q9Y570 whole entry, looked up): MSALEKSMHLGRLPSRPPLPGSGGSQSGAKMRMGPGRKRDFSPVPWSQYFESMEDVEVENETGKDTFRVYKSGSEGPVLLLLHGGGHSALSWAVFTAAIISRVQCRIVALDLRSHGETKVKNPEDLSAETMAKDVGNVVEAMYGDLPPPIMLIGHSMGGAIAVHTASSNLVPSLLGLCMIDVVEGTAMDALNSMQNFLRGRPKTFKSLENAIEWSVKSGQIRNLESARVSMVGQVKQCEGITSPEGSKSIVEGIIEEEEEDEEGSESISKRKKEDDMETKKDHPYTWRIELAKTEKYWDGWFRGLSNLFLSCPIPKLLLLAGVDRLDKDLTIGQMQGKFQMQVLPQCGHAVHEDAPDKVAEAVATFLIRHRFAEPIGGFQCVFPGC
# PAFAH1B3 inh = PAFAH1B3 (human) inhibition; 340,000 tested, 0.28% active; inhibition, % at 3.39 µM; Q15102; recombinant PAFAH1B3, FP-rhodamine probe, fluorescence polarization;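 active = inhibition above the screen-wide average of all tested compounds plus 3 SD, cut at about 25% in these data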;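 note: 0% = enzyme with DMSO only and 100% = wells lacking PAFAH1B3 protein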
# PAFAH2 confirm = PAFAH2 (human) inhibition, confirmed | AID 493030 | recombinant PAFAH2, FP-rhodamine activity probe, fluorescence polarization | inhibition, % at 3.39 µM | shares compounds with PAFAH2 FP inh | 2,300 tested, 65% active;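 active = mean inhibition over three repeats above a set limit taken from the earlier primary screen, cut at about 30% in these data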;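 note: inhibitor blocks binding of rhodamine activity probe so polarization falls; 0% = enzyme with DMSO and 100% = wells lacking PAFAH2 protein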
# * hit, by the source's call; x = no result given.
SMILES,pPAFAH inh,Fam108B counter,PAFAH2 FP inh,PAFAH1B2 inh,PME-1 inh,PAFAH1B3 inh,PAFAH2 confirm
c1ccc(Cc2nn3c(Cn4nnc5ccccc54)nnc3s2)cc1,3,4,-5,6,4,10,x
O=C(COC(=O)c1cccc(S(=O)(=O)N2CCCCC2)c1)NC1CCCCC1,6,x,77*,2,-1,11,76*
Cc1ccc(C)c(NC(=O)COC(=O)c2ccc3c(c2)OCCO3)c1,1,x,53*,1,-8,6,61*
CC(C)CNC(=O)COC(=O)c1cccc(S(=O)(=O)NCC(F)(F)F)c1,13,-1,31*,2,-3,4,20
CCc1cccc(CC)c1NC(=O)COC(=O)c1ccc(F)c(S(=O)(=O)N(CC)CC)c1,17,1,30*,4,-3,8,26
Cc1ccc(C(=O)OC2CCS(=O)(=O)c3sccc32)cc1 (configuration not stated),2,-4,-7,-2,5,-1,x
Cc1ccsc1C(=O)OCc1nc2ccccc2c(=O)[nH]1,2,0,38*,2,3,8,26
O=C(COC(=O)CCc1nc2ccccc2c(=O)[nH]1)Nc1ccc2c(c1)OCO2,0,7,-3,3,-4,3,x
NS(=O)(=O)c1ccc(NC(=O)COC(=O)C23CC4CC(CC(C4)C2)C3)cc1,-1,-2,1,18,8,0,x
O=C(Nc1cc(Cl)ccc1N1CCOCC1)c1cnccn1,-4,2,0,4,-13,0,x
COC(=O)c1ccc(CNC(=O)COC(=O)c2ccc(N(C)C)cc2)cc1,6,-1,44*,8,2,9,40*
C[C@H](CO)N1C[C@H](C)[C@@H](CN(C)Cc2ccc(-c3ccccc3)cc2)Oc2c(NC(=O)Nc3ccc(C(F)(F)F)cc3)cccc2C1=O,-2,x,1,-2,x,3,x
O=C(COC(=O)c1ccc2c(c1)OCCO2)NCCC1=CCCCC1,17,1,58*,-1,2,2,47*
COc1ccc(C(=O)NCC(=O)OCC(=O)NC2CCCCCC2)cc1OC,-7,x,4,10,x,4,x
Cc1cc(O)c(/C=N/Nc2ccc(Cl)cc2)c(=O)o1,3,1,12,2,-1,-2,x
O=C(CNC(=O)C12CC3CC(CC(C3)C1)C2)N1CCN(S(=O)(=O)/C=C/c2ccccc2)CC1,3,-2,35*,8,2,7,24
Cc1nc(C)c(Oc2cccc(C(F)(F)F)c2)c(=O)[nH]1,3,1,-4,-1,1,-1,x
COC(=O)Nc1nc(-c2ccccc2)c(C(=O)c2ccccc2)s1,0,-4,53*,17,-1,-3,50*
N#C/C(=C\c1ccc(O)c(O)c1)S(=O)(=O)c1ccccc1,11,5,64*,14,7,17,49*
Cc1ccccc1NC(=O)COC(=O)c1ccc(S(C)(=O)=O)c([N+](=O)[O-])c1,11,-4,39*,1,1,-2,13
CC(=O)C1CCC2C3CCC4CC(=O)CCC4(C)C3C=CC12C (configuration not stated),x,x,5,6,x,-1,x
O=C(CN1C(=O)c2ccccc2C1=O)NC1CCC(O)CC1 (configuration not stated),-1,x,5,2,-1,6,x
O=C1CCCC(O)=C1N=Nc1ccc2c(c1)OCO2,2,1,3,-3,-5,-4,x
CCN(c1ccc(NC(=O)COC(=O)c2cccs2)cc1)C(C)C,11,1,30*,-6,0,5,19
CC(=O)Nc1cccc(C(=O)OCC(=O)NC2CCCCCCC2)c1,-16,x,84*,-1,-3,9,84*
SMILES,pPAFAH inh,Fam108B counter,PAFAH2 FP inh,PAFAH1B2 inh,PME-1 inh,PAFAH1B3 inh,PAFAH2 confirm
O=Cc1nc(-c2ccccc2Cl)n2ccccc12,3,-2,-2,1,-5,5,x
CCC(=O)NC(c1ccco1)c1cc(Cl)c2cccnc2c1O (configuration not stated),24,4,13,-3,-2,9,x
O=C(OCc1nnc(-c2ccccc2)o1)c1ccc2c(c1)OCCO2,10,-2,75*,-1,0,-1,60*
CN(C)c1ccc(C(=O)OCC(=O)NCC2CCCO2)cc1 (configuration not stated),8,3,62*,1,-1,2,56*
COc1ccc(NC(=O)[C@@H]2CCCN2S(=O)(=O)c2ccccc2F)cc1S(=O)(=O)N1CCCCC1,1,x,2,5,x,3,x
C/C=C/C(=O)OCC(=O)Nc1cccc(Br)c1,5,-3,82*,1,3,2,73*
COc1ncnc(OC)c1NC(=O)c1ccc(F)cc1,-2,4,4,1,-5,1,x
Cc1cc(Cl)ccc1N(CC(=O)NCc1ccccc1)S(C)(=O)=O,6,1,-6,5,4,5,x
CC(=O)Nc1ccc(C(=O)OCC(=O)NC(=O)NC2CCCCC2)cc1,-2,1,53*,-2,2,5,39*
Cc1cccc(C(=O)Nc2sc(C)c(-c3ccccc3)c2C#N)c1,-1,-8,47*,1,-14,-4,-1
CC(Oc1ccccc1)C(=O)OCC(=O)NC(=O)NC1CCCCC1 (configuration not stated),6,x,2,2,3,-4,x
CCNC(=S)NNC(=O)c1cc(-c2cccc(OCC)c2)nc2ccccc12,16,1,0,6,-1,-2,x
COc1cccc(/C=C/C(=O)OCC(=O)NC2CC2)c1OC,6,x,68*,5,x,16,58*
COc1ccc(/C=C/C(=O)OCC(=O)NC2CC2)c(OC)c1,4,x,83*,1,x,10,79*
O=C(O/N=C1\CCS(=O)(=O)c2sccc21)c1ccc(F)cc1,2,-6,52*,3,3,-2,55*
O=C(COC(=O)c1ccc(Cl)s1)c1cc2ccccc2o1,21,3,38*,2,-3,-1,17
CSc1cccc(CN2CCCC(C(=O)Nc3cccc(-n4cccn4)c3)C2)c1 (configuration not stated),10,-2,-5,-10,5,2,x
COc1cc(C(=O)OCC(=O)Nc2cccc(S(=O)(=O)N3CCCC3)c2)ccc1OCC(C)C,3,-21,45*,-7,-35,0,45*
CN(C)c1cccc(C(=O)OCC(=O)NC(=O)NCc2ccccc2)c1,6,x,-2,2,x,10,x
Cc1c(Cl)cnc(NC(=O)COC(=O)C2CC2)c1Cl,18,x,44*,5,x,6,28
